Assay in all cases: DAPPL (digital affinity profiling via proximity ligation, sequencing); 10 mM Tris-HCl pH 7.5, 50 mM NaCl, 1 mM DTT, 4% glycerol, room temperature, 30 min; GST-TFs on glutathione beads, 16-mer random dsDNA library, 0.1% formaldehyde crosslink after washing; high values mean tight binding
The target of test [1] is T1, FEV (Homo sapiens, UniProt Q99581 1-238).
T1 sequence: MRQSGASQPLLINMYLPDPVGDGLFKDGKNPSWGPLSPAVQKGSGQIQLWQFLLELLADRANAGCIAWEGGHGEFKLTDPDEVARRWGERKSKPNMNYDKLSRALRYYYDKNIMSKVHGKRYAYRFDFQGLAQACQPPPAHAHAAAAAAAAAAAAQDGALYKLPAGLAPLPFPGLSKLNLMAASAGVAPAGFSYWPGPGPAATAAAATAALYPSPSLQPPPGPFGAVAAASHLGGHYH
The settings on record: protein: recombinant; tags: N-terminal GST; dsDNA, one strand shown. Put shortly:
(§1)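 Human transcription factors fused to GST were expressed in yeast, captured on glutathione beads, given DNA barcodes and pooled with a GST-only negative control. Pools were incubated with 200 nmole of a 16-mer random double-stranded DNA library in Tris/NaCl/DTT/glycerol buffer at room temperature for 30 min. They were then washed, crosslinked with 0.1% formaldehyde, proximity-ligated (BsaI/T4 ligase, 1 h, 37 °C), PCR-amplified and sequenced on an Illumina NextSeq500. Binding signal is each 6-mer's read frequency for a factor divided by its frequency for the GST control.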

Test [2] concerns the target ETV5 (Homo sapiens, UniProt P41161 1-510). The settings on record: protein: recombinant; tags: N-terminal GST; dsDNA, one strand shown. An outline of the steps:
as §1

For test [3], the target named is HSF1 (Homo sapiens, UniProt Q00613 1-529). The note with it: protein: recombinant; tags: N-terminal GST; chain copies: 3; dsDNA, one strand shown. An outline of the steps: as §1
Sequence of HSF1 (Q00613 whole entry): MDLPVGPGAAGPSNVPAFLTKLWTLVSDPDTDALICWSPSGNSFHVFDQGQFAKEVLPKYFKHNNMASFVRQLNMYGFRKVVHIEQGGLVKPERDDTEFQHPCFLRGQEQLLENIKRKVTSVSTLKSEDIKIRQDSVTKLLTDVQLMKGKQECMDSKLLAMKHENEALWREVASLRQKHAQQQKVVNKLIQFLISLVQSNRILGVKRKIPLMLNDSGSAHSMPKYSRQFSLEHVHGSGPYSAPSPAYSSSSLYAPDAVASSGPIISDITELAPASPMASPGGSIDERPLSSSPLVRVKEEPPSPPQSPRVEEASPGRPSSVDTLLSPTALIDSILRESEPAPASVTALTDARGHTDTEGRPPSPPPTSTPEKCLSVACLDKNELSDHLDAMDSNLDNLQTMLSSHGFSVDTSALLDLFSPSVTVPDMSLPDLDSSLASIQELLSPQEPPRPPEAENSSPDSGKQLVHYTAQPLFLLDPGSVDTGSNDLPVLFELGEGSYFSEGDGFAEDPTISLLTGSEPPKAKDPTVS
In test [4] the target is T2, SPIC (Homo sapiens, UniProt Q8N5J4 1-248).
T2 sequence: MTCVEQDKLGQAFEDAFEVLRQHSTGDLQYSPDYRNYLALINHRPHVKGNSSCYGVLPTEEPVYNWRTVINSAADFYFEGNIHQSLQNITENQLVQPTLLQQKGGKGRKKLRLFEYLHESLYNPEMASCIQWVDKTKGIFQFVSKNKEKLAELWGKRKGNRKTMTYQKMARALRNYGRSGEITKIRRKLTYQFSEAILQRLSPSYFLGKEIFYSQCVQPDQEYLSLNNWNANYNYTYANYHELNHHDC
The settings on record: protein: recombinant; tags: N-terminal GST; dsDNA, one strand shown. An outline of the steps:
as §1

Test [5] has as its target ELF4 (Homo sapiens, UniProt Q99607 1-663). The settings on record: protein: recombinant; tags: N-terminal GST; dsDNA, one strand shown. An outline of the steps: as §1
Test [6] addresses T3, ELK4 (Homo sapiens, UniProt P28324-2 1-405).
T3 sequence: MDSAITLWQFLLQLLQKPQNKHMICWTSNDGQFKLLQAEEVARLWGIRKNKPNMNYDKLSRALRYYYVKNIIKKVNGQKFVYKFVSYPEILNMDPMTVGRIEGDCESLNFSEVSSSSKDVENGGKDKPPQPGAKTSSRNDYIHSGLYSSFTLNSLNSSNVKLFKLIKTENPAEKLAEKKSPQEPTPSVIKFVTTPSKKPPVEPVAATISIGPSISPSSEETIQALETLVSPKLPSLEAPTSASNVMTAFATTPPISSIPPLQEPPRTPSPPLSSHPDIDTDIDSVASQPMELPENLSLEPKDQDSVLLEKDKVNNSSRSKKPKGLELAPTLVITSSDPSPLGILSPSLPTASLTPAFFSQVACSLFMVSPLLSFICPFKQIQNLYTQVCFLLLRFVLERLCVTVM
The settings on record: protein: recombinant; tags: N-terminal GST; dsDNA, one strand shown. An outline of the steps:
as §1

Test [7] deals with T4, ETV2 (Homo sapiens, UniProt O00321 1-342).
T4 sequence: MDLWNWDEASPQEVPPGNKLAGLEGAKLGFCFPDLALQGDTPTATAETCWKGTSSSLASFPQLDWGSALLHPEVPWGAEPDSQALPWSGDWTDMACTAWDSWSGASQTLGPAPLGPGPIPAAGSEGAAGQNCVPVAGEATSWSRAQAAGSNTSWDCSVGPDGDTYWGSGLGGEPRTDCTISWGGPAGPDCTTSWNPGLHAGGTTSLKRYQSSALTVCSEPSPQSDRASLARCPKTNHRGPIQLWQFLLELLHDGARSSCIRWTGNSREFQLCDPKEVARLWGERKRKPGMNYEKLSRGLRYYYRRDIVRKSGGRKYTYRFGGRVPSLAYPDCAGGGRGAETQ
The settings on record: protein: recombinant; tags: N-terminal GST; dsDNA, one strand shown. Put shortly:
as §1

Test [8] concerns the target T5, ELF3 (Homo sapiens, UniProt P78545 1-371).
T5 sequence: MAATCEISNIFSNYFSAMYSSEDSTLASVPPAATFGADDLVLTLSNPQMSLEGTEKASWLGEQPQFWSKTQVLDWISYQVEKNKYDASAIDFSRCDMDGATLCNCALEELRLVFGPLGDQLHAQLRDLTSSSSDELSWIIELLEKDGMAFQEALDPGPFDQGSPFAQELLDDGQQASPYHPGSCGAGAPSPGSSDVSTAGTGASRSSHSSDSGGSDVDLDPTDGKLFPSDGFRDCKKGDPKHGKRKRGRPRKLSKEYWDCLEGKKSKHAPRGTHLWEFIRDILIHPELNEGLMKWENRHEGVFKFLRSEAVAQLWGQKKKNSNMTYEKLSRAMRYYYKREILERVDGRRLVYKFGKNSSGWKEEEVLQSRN
The settings on record: protein: recombinant; tags: N-terminal GST; dsDNA, one strand shown. Put shortly: as §1

Test [9] addresses CRX (Homo sapiens, UniProt O43186 1-299). The note with it: protein: recombinant; tags: N-terminal GST; dsDNA, one strand shown. An outline of the steps:
as §1

Test [10] deals with ETV1 (Homo sapiens, UniProt P50549 1-477). The note with it: protein: recombinant; tags: N-terminal GST; dsDNA, one strand shown. Put shortly: as §1
Sequence of ETV1 (P50549 whole entry): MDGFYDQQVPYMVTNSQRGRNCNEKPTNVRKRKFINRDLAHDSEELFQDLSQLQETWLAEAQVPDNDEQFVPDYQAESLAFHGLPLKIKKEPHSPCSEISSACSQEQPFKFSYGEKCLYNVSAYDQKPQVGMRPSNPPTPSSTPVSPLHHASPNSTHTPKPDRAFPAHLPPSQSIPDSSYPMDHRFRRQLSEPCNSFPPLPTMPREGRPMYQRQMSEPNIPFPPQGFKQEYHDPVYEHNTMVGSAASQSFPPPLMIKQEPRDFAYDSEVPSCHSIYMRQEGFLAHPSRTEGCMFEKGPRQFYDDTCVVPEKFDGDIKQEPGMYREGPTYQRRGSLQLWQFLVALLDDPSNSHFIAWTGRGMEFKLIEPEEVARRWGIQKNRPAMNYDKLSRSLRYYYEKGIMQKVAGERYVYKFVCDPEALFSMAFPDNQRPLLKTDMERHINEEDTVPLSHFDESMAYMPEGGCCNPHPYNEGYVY

Sequence of ELF4 (Q99607 whole entry): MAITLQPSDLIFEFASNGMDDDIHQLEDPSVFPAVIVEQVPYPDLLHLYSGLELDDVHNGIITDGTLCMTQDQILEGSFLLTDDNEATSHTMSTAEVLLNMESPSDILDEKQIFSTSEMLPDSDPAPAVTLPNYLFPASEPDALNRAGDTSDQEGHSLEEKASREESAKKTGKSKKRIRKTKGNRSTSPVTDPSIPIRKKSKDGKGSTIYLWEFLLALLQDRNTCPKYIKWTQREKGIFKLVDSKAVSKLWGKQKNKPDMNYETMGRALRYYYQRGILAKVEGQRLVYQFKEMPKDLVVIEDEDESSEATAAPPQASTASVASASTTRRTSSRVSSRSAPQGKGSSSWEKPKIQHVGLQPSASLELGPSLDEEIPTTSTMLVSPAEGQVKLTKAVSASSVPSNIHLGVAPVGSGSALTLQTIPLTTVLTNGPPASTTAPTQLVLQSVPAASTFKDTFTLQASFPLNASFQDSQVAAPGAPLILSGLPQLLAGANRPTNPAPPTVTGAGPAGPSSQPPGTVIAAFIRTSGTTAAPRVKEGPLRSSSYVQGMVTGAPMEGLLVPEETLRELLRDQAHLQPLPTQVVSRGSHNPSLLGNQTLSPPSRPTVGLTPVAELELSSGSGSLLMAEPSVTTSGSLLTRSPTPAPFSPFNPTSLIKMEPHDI
Sequence of CRX (O43186 whole entry): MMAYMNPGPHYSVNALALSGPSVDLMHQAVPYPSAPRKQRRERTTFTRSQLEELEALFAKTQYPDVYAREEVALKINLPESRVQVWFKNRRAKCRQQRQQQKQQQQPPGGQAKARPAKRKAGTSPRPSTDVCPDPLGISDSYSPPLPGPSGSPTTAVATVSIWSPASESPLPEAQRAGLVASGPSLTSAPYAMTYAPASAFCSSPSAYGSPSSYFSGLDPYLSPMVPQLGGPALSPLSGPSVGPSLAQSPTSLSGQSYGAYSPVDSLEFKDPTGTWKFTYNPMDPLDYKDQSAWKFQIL
Sequence of ETV5 (P41161 whole entry): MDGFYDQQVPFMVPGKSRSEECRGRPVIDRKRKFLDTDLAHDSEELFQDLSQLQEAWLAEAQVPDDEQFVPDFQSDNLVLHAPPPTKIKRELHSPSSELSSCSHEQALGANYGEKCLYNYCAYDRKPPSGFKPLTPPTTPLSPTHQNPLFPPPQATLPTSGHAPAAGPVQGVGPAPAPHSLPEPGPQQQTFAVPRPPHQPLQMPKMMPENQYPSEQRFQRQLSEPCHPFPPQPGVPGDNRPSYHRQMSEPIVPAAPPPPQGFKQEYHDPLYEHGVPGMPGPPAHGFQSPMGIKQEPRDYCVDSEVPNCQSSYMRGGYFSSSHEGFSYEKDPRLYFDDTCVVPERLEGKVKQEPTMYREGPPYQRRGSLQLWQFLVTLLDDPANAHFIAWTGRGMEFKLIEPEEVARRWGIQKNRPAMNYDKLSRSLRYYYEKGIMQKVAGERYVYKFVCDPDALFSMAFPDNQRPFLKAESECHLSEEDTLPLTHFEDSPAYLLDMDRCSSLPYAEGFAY

For GCGCTT, the binding signal in [1] is 1.37 fold enrichment (6-mer frequency, TF over GST control); in [2] it was 1.29 fold enrichment (6-mer frequency, TF over GST control); in [3], 1.16 fold enrichment (6-mer frequency, TF over GST control); in [4], 1.26 fold enrichment (6-mer frequency, TF over GST control); in test [5], 1.24 fold enrichment (6-mer frequency, TF over GST control); in test [6], 1.36 fold enrichment (6-mer frequency, TF over GST control). Also, the binding signal in test [7] is 1.12 fold enrichment (6-mer frequency, TF over GST control); in test [8], 1.04 fold enrichment (6-mer frequency, TF over GST control); in test [9], 1.39 fold enrichment (6-mer frequency, TF over GST control); in test [10], 1.3 fold enrichment (6-mer frequency, TF over GST control).

Consider CTGAAA, for which the binding signal is 1.25 fold enrichment (6-mer frequency, TF over GST control) in test [1]; 1.22 fold enrichment (6-mer frequency, TF over GST control) in test [2]; 1.16 fold enrichment (6-mer frequency, TF over GST control) in test [3]; 1.35 fold enrichment (6-mer frequency, TF over GST control) in [4]; 1.13 fold enrichment (6-mer frequency, TF over GST control) in [5]; 1.19 fold enrichment (6-mer frequency, TF over GST control) in [6]. Further, the binding signal in [7] is 1.15 fold enrichment (6-mer frequency, TF over GST control); in [8], 1.28 fold enrichment (6-mer frequency, TF over GST control); in [9], 1 fold enrichment (6-mer frequency, TF over GST control); in test [10], 1.1 fold enrichment (6-mer frequency, TF over GST control).

With TGATGG, the binding signal in test [1] was 1.16 fold enrichment (6-mer frequency, TF over GST control); in test [2] it was 1.34 fold enrichment (6-mer frequency, TF over GST control); in [3], 1.26 fold enrichment (6-mer frequency, TF over GST control); in [4], 1.51 fold enrichment (6-mer frequency, TF over GST control); in test [5], 1.29 fold enrichment (6-mer frequency, TF over GST control); in test [6], 1.33 fold enrichment (6-mer frequency, TF over GST control). Also, the binding signal in test [7] is 1.29 fold enrichment (6-mer frequency, TF over GST control); in test [8], 1.32 fold enrichment (6-mer frequency, TF over GST control); in test [9], 1.1 fold enrichment (6-mer frequency, TF over GST control); in test [10], 1.32 fold enrichment (6-mer frequency, TF over GST control).

AAAATA: the binding signal in test [1] is 1.15 fold enrichment (6-mer frequency, TF over GST control); in [2], 1.17 fold enrichment (6-mer frequency, TF over GST control); in [3], 1.34 fold enrichment (6-mer frequency, TF over GST control); in test [4], 1.16 fold enrichment (6-mer frequency, TF over GST control); in [5], 1.17 fold enrichment (6-mer frequency, TF over GST control); in test [6], 1.19 fold enrichment (6-mer frequency, TF over GST control). For the same sequence, the binding signal in test [7] was 1.21 fold enrichment (6-mer frequency, TF over GST control); in [8] it was 1.06 fold enrichment (6-mer frequency, TF over GST control); in test [9], 1.35 fold enrichment (6-mer frequency, TF over GST control); in test [10], 1.1 fold enrichment (6-mer frequency, TF over GST control).

For the sequence TAAGTT, the binding signal in test [1] was 1.24 fold enrichment (6-mer frequency, TF over GST control); in test [2] it was 1.37 fold enrichment (6-mer frequency, TF over GST control); in test [3] it was 1.45 fold enrichment (6-mer frequency, TF over GST control); in test [4], 1.36 fold enrichment (6-mer frequency, TF over GST control); in test [5], 1.34 fold enrichment (6-mer frequency, TF over GST control); in [6], 1.22 fold enrichment (6-mer frequency, TF over GST control). For the same sequence, the binding signal is 1.25 fold enrichment (6-mer frequency, TF over GST control) in test [7]; 1.09 fold enrichment (6-mer frequency, TF over GST control) in [8]; 1.94 fold enrichment (6-mer frequency, TF over GST control) in test [9]; 1.34 fold enrichment (6-mer frequency, TF over GST control) in test [10].

Consider GCTCGC, for which the binding signal is 1.42 fold enrichment (6-mer frequency, TF over GST control) in test [1]; 1.32 fold enrichment (6-mer frequency, TF over GST control) in test [2]; 1.25 fold enrichment (6-mer frequency, TF over GST control) in [3]; 1.44 fold enrichment (6-mer frequency, TF over GST control) in [4]; 1.28 fold enrichment (6-mer frequency, TF over GST control) in test [5]; 1.52 fold enrichment (6-mer frequency, TF over GST control) in test [6]. In addition, the binding signal in test [7] is 1.17 fold enrichment (6-mer frequency, TF over GST control); in test [8] it was 1.51 fold enrichment (6-mer frequency, TF over GST control); in test [9], 1.12 fold enrichment (6-mer frequency, TF over GST control); in test [10], 1.37 fold enrichment (6-mer frequency, TF over GST control).

On to CTACGA, for which the binding signal was 1.34 fold enrichment (6-mer frequency, TF over GST control) in [1]; 1.2 fold enrichment (6-mer frequency, TF over GST control) in [2]; 1.25 fold enrichment (6-mer frequency, TF over GST control) in [3]; 1.17 fold enrichment (6-mer frequency, TF over GST control) in test [4]; 1.24 fold enrichment (6-mer frequency, TF over GST control) in [5]; 1.22 fold enrichment (6-mer frequency, TF over GST control) in test [6]. The binding signal was 1.47 fold enrichment (6-mer frequency, TF over GST control) in [7]; 1.5 fold enrichment (6-mer frequency, TF over GST control) in test [8]; 1.21 fold enrichment (6-mer frequency, TF over GST control) in [9]; 1.19 fold enrichment (6-mer frequency, TF over GST control) in test [10].

TTACAG: the binding signal in test [1] was 1.14 fold enrichment (6-mer frequency, TF over GST control); in [2], 1.2 fold enrichment (6-mer frequency, TF over GST control); in test [3], 1.44 fold enrichment (6-mer frequency, TF over GST control); in [4], 1.3 fold enrichment (6-mer frequency, TF over GST control); in [5], 1.26 fold enrichment (6-mer frequency, TF over GST control); in [6], 1.37 fold enrichment (6-mer frequency, TF over GST control). The binding signal is 1.14 fold enrichment (6-mer frequency, TF over GST control) in test [7]; 1.38 fold enrichment (6-mer frequency, TF over GST control) in [8]; 1.85 fold enrichment (6-mer frequency, TF over GST control) in test [9]; 1.2 fold enrichment (6-mer frequency, TF over GST control) in test [10].
